Screening results as filed in PubChem BioAssay.
CYP2C9 inhib: inhibitors of human CYP2C9; P11712; CYP2C9 Supersomes, luciferin-H conversion, luminescence; inhibition, % at 5 µM; hit rate 20% among 96,000; AID 777;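 active means blocking of liver enzyme CYP2C9 beyond about 50% at 5 µM, limit read from the data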
CYP2C19 inh: inhibitors of human CYP2C19; P33261; CYP2C19 Supersomes, luciferin-H EGE luminescence, 30 min; inhibition, % at 5 µM; hit rate 21% among 96,000; AID 778;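 active means CYP2C19 inhibition above a set limit at 5 µM in the primary screen, cut at about 50% in these data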;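 further: plate controls were negative control wells for no effect and 2.5 mM tranylcypromine positive control for full effect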
Target sequence (P33261 whole entry, looked up): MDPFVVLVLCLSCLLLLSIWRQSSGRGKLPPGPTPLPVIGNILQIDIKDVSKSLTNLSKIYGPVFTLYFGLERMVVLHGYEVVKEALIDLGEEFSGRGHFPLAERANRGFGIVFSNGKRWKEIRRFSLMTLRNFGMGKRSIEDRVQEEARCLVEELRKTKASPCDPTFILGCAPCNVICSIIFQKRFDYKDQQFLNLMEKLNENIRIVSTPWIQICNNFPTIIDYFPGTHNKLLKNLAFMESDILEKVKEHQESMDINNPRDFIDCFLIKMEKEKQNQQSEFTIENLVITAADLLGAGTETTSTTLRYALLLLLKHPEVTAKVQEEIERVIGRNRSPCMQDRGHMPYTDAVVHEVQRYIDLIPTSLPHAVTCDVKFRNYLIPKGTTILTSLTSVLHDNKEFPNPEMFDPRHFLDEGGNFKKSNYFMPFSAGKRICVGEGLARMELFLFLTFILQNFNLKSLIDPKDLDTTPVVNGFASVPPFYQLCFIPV
CYP2C9 activ: CYP2C9 (human) activation; P11712; recombinant CYP2C9, luciferin-H conversion, luminescence; active compounds read high; factor 1 = untreated enzyme, 0 = blocked; activation factor at 5 µM; hit rate 1.4% among 96,000; AID 1024;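 active means activation factor of 2 or more for CYP2C9 at a 5 µM dose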;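 further: 0 = sulfaphenazole-blocked wells and 1 = vehicle-only wells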
CYP2C19 act: activators of human cytochrome P450 2C19; recombinant CYP2C19, luciferin-H EGE luminescence; active compounds read high; 0 = fully inhibited enzyme, 1 = untreated enzyme; AID 1025; 96,000 tested, under 10 active; activation factor at 5 µM; P33261;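 active means activation factor of at least 2 at 5 µM in the primary screen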;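 further: 0 = wells with 2.5 mM tranylcypromine and 1 = vehicle-only wells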
PTK2B oligo ant: blocks oligomerization of human Pyk2 in cells. Q14289. Q293 cells, Pyk2 FERM NanoBiT luminescence; active compounds read low. z-score (the deposit names both 25 µM and 10 µM). hit rate 0.83% among 99,000. AID 1347419;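 active means Z-score of -3 or lower, scaled per plate to the spread of control and sample wells; inactive means z-score above -3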;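 further: negative z-score means lost luminescence so less FERM oligomerization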
Numbers without * were called inactive; · = not tested or not shown. A selection: hits, their analogues and other compounds. The true share with any hit is near 28%.

SMILES	CYP2C9 inhib	CYP2C19 inh	CYP2C9 activ	CYP2C19 act	PTK2B oligo ant
CCCCCCn1c(C)nc2c(c1=O)c1nc3ccccc3nc1n2/N=C/c1ccco1	74.5*	2.3	0.3	1	-0.84
O=C(NCCCN=C1NS(=O)(=O)c2ccccc21)c1ccc(S(=O)(=O)N2CCCCC2)cc1	53.5*	18.9	0.5	0.8	0.04
COc1ccc2[nH]c(C)c(CCN(Cc3cccs3)C(=S)Nc3ccccc3)c2c1	86.3*	50.1*	0.1	0.5	·
CCCC(=O)Nc1ccc(C(=O)Nc2nnc(COCC)s2)cc1	·	·	·	·	-0.22
COc1cc(C(=O)OCC(=O)c2cc(C)n(C)c2C)cc(OC)c1OC	-148.1	58.5*	2.5*	0.4	0.14
O=C(COc1ccccc1)Nc1ccc(S(=O)(=O)N2CCCCCC2)cc1	15.1	14.9	0.8	0.9	-0.61
COc1ccc(/C(O)=C2/C(=O)C(=O)N(Cc3cccnc3)C2c2ccco2)cc1OC (stereo not drawn)	36.6	25.9	0.6	0.7	-0.28
Cc1cc(C)cc(NC(=O)c2nnn(Cc3cc(C)ccc3C)c2N)c1	68.5*	31.4	0.3	0.7	·
Cc1c(NC(=O)CCCCCN2C(=O)C3C4C=CC(C4)C3C2=O)c(=O)n(-c2ccccc2)n1C (stereo not drawn)	9.5	-15.2	0.9	1.2	·
COc1ccc(C/C(O)=C(\C#N)c2nc3ccccc3s2)cc1	68.4*	-1.4	0.3	1	-0.06
Cc1c(C(=O)OC(C)C)[nH]c2c1C(=O)CCC2	45.8	34.7	0.5	0.7	0.47
CC(C)CN1C(=O)CC(Sc2ccccc2C(=O)O)C1=O (stereo not drawn)	-26.1	-3.6	1.3	1	-0.05
O=C(Nc1ccc2c(c1)OCO2)C(c1ccccc1)N1CCCCC1 (stereo not drawn)	60.5*	58.3*	0.4	0.4	·
COc1cccc(-c2nnc(SCC(N)=O)n2-c2ccc(Cl)cc2)c1	21.3	16.8	0.8	0.8	-0.44
O=C(NCc1cccnc1)/C(=C\c1ccc(-c2ccc(Cl)c(Cl)c2)o1)S(=O)(=O)c1ccccc1	·	·	·	·	-2.06
CCOC(=O)C1=C(c2ccccc2)Nc2c(c(=O)n(C)c(=O)n2C)C1c1ccc(O)c(OC)c1 (stereo not drawn)	52.5*	-0.9	0.5	1	-0.88
Cc1ccccc1OC(=O)CCC(=O)OCCCC(F)(F)C(F)(F)F	41.0	54.3*	0.6	0.5	0.82
Cc1ccc(CNC(=O)CSc2c3c(nc4ccc(Cl)cc24)CCCC3)o1	61.0*	35.5	0.4	0.6	-1.02
C/C(=N\NC(=O)c1ccc(Cl)cc1)c1cccc(NC(=O)C(C)C)c1	-8.3	8.8	1.1	0.9	-0.17
CN1CCN(C(=S)NC(=O)/C=C/c2cccc3ccccc23)CC1	-200.6	38.7	3*	0.6	0.23
COCCn1c(-c2cc(OC)c(OC)c(OC)c2)nc2oc3ccccc3c(=O)c2c1=O	-24.9	-14.8	1.2	1.1	0.28
CN(C)C(=O)CSc1nc(SCC(=O)N(C)C)n(-c2ccccc2)n1	2.1	7.8	1	0.9	0.63
COc1ccc(-c2csc(/C(C#N)=C(\O)CSc3nccn3C)n2)cc1OC	68.7*	19.0	0.3	0.8	0.23
COc1ccc2c(c1)C1NC(=S)NC(C)(O2)C1C(=O)Nc1ccccc1C (stereo not drawn)	1.4	3.5	1	1	-0.62
CCOc1ccc(C2SCC(=O)N2c2c(C)n(C)n(-c3ccccc3)c2=O)cc1 (stereo not drawn)	70.7*	66.8*	0.3	0.3	-0.38
SMILES	CYP2C9 inhib	CYP2C19 inh	CYP2C9 activ	CYP2C19 act	PTK2B oligo ant
Cc1cc(C)n(-c2ccc(C(=O)OCC(=O)c3ccc(Br)s3)cc2)n1	90.0*	76.6*	0.1	0.2	0.55
CCCSc1nnc(-c2ccccc2N)c(=O)[nH]1	8.0	5.6	0.9	0.9	-1.36
COc1ccc(NC2CC(=O)N(c3cccc(C)c3)C2=O)cc1 (stereo not drawn)	12.6	59.9*	0.9	0.4	-0.96
Cc1ccc(NC(=S)c2nc3ccccc3[nH]2)cc1	37.8	89.1*	0.6	0.1	0.41
CCc1[nH]nc2c1C(C(C)C)C(C#N)=C(N)O2 (stereo not drawn)	32.1	74.9*	0.7	0.3	-0.87
O=C(Nc1cc(Sc2ccccn2)cc([N+](=O)[O-])c1)c1ccc([N+](=O)[O-])cc1	13.1	6.9	0.9	0.9	-1.66
Cc1ccc(S(=O)(=O)N2CC3CCC2C3)cc1 (stereo not drawn)	-36.5	64.6*	1.4	0.4	0.71
CCN1CCN(CC(O)COC(C)C)CC1 (stereo not drawn)	-23.4	21.6	1.2	0.8	0.79
